HT1080-NT tox = kills 2HG-producing HT-1080-NT fibrosarcoma cells | HT-1080-NT fibrosarcoma viability, CellTiter-Glo ATP luminescence, 48 h | 360,000 tested, 1.6% active | Potency, µM (top dose mostly 46.1 µM), without a hit: at the top dose activity, negative = less viability, most hits filed as cytotoxic | AID 686970;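 note: NT is the 2HG producing partner of a matched IDH1 knockdown line; potency is the fitted concentration of half-maximal effect; 0% = DMSO-treated cells and -100% = media-only wells without cells; nearly all actives have a fitted effect of over 55% in size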
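A 48-hour cytotoxicity screen used HT-1080-NT cells plated 2 hours before compound delivery. ATP-based CellTiter-Glo luminescence measured viability, normalized to DMSO and no-cell controls.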
IL1B secr inh = inflammasome signaling inhibition, IL-1 beta readout | THP-1 LPS/ATP IL-1B secretion, AlphaLISA, 16 h; stronger effect = lower value | activity change, % at 57.5 µM | 360,000 tested, 4.7% active | AID 743279; in the data active = activity change below about -50%; inconclusive = mostly about -30% to -49%
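Secreted IL-1B measured by AlphaLISA bead assay after 16 h compound exposure of THP-1 cells; compounds (final up to 57.5 uM) added 1 h before LPS (250 ng/mL) and ATP (1.25 mM) stimulation; lower signal means less secretion.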
TDP1 cell noCPT = qHTS for Inhibitors of human tyrosyl-DNA phosphodiesterase 1 (TDP1): qHTS in cells in absence of CPT; DT40 Tdp1-/- hTDP1 cells, no CPT, ATP luminescence, 48 h; Potency, µM (top dose mostly 46.2 µM), for inactives: top-dose activity change, negative = growth inhibition, actives largely listed as inhibitors; 420,000 tested, 15% active; AID 686978, 2013; note: potency is the fitted concentration of half-maximal effect; nearly all actives have a fitted effect of over 55% in size
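Chicken DT40 Tdp1-/- cells stably complemented with human TDP1 were seeded at 400 cells/well with DMSO in place of 20 nM camptothecin. After compound pinning, cells grew at least 48 hr at 37 °C; viability read by CellTiter-Glo luminescence.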
HT1080 IDH1KD tx = HT-1080 IDH1 knockdown cell toxicity (counter line) | Potency, µM (titrated, usually from 46.1 µM), without a hit: at the top dose activity, negative = toxicity, usual class: cytotoxic | 360,000 tested, 2% active | HT-1080 IDH1 knockdown viability, ATP luminescence, 48 h;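 note: potency is the fitted concentration of half-maximal effect; 0% = DMSO wells and -100% = cell-free medium wells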
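IDH1KD HT-1080 cells, 750/well, RPMI + 5% FBS; compound pinned after 2 h settling; 48 h, 37 °C; CellTiter-Glo luminescence; % activity normalised to DMSO and no-cell wells; curves fitted, classed by r2 and efficacy.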
TDP1 cell CPT = growth inhibition of DT40 Tdp1-/-;hTDP1 cells with camptothecin (screen for TDP1 inhibitors); chicken DT40 Tdp1-/-;hTDP1 cells + 20 nM CPT, ATP luminescence, 48 h; Potency, µM (series often up to 46.2 µM), for inactives: top-dose activity change, negative = growth inhibition, most hits filed as inhibitors; 420,000 tested, 12% active; AID 686979; note: potency is the fitted concentration of half-maximal effect; nearly all actives have a fitted effect of over 55% in size
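Chicken DT40 Tdp1-/- cells stably complemented with human TDP1 were seeded at 400 cells/well in medium containing 20 nM camptothecin, exposed to pin-transferred compounds, and grown at 37 °C for at least 48 hr. Viability was read as ATP luminescence.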
uPA generation = blocks generation of uPA at the cell surface. cell surface uPA generation assay, qHTS. Potency, µM (top dose mostly 38.3 µM), for inactives: at the highest dose activity change, negative = inhibition, most hits filed as inhibitors. 330,000 tested, 0.31% active. AID 540303; active = well fitted inhibition curve with a large enough effect; inconclusive = small, poorly fitted or top-dose-only effect; inactive = no such curve, though single readings can be large or run the other way; tested in mouse RAW 264.7 cells; note: potency is the fitted concentration of half-maximal effect; nearly all actives have a fitted effect of over 55% in size
Starred values were filed as active, the others as inactive; ? = inconclusive; nt = not tested or not shown; [ ] = remark or other dose. Only some compounds are listed: those with a hit (about 19% of all), similar ones and a draw of the others. Unless noted, calls come from the whole dose curve; as a rule, active = well fitted curve in the direction sought with a large enough effect; inconclusive = small, poorly fitted or top-dose-only effect, or another doubt; inactive = no such curve, though single readings can be large; an effect the other way counts as inactive or inconclusive. Unless noted, % is set by controls: 0 for no effect and ±100 for the full control effect.

SMILES	HT1080-NT tox	IL1B secr inh	TDP1 cell noCPT	HT1080 IDH1KD tx	TDP1 cell CPT	uPA generation
CCN(CC)S(=O)(=O)c1cc(NC(=O)Cc2ccsc2)ccc1C	-14%	8	?	-25%	-24%	2%
CCOC(=O)[C@]12CCCC=C1N(Cc1ccc(Cl)cc1Cl)C(=O)[C@H](CC(=O)N1CCSCC1)C2	19%	3	-25%	5%	-3%	nt
CCC(=O)N1CCCC(C)(C(=O)Nc2ccc3scnc3c2)C1 (configuration not stated)	16%	17	-8%	6%	?	nt
NC(=O)N/N=C/c1ccc(-c2cccc(C(F)(F)F)c2)o1	-13%	-6	-2%	-4%	-3%	-16%
CC(C)n1cc(CN2CCC(C(=O)Nc3ccc(Oc4ccccc4F)cc3)CC2)cn1	?	-4	?	21µM*	?	?
COc1ccc(OC)c2[nH]c(=O)c(CCNC(C)=O)cc12	4%	6	-3%	6%	-4%	7%
COc1ccc2c(C)c(CCC(=O)NCc3ccccc3OC)c(=O)oc2c1	nt	nt	-23%	nt	-23%	nt
COC(=O)/C=C/C(=O)N1CCN(c2ccccc2C)CC1	11%	-108*	16µM*	9%	?	11µM*
Nc1nc2c(c(=O)[nH]1)N(C=O)C(CNc1ccc(C(=O)N[C@@H](CCC(=O)O)C(=O)O)cc1)CN2 (some centres not stated)	nt	nt	2%[21.1 µM]	nt	2%[21.1 µM]	nt
CC(C)C1N(C(=O)N2CCOCC2)CCN1S(=O)(=O)c1ccccc1 (configuration not stated)	1%	7	11%	-10%	-2%	5%
Cc1[nH]nc(-c2ccc(O)cc2O)c1-c1nc2ccccc2s1	?	-82*	?	?	?	1%
O=C1NC(=Nc2cccnc2)S/C1=C\c1cccc(F)c1	-6%	33	13µM*	-22%	?	-15%
CCN(CC)CC(C)CNC(=O)c1cc(-c2ccc(Br)s2)nc2ccccc12 (configuration not stated)	nt	nt	9.2µM*	nt	8.2µM*	nt
O=c1c2ccccc2oc2ccccc12	nt	nt	-14%	nt	-5%	nt
O=C(c1ccc(Cl)cc1)N1CCC(c2nc3ccccc3o2)CC1	nt	nt	15µM*	nt	?	nt
Cc1noc(C)c1CSc1nc2ccccc2c(=O)n1-c1ccccc1	?	-6	5.8µM*	9.2µM*	6.5µM*	?
Cc1cccc(N(C)C(=O)CSc2nc3ncccc3o2)c1	nt	nt	?	nt	-28%	nt
CCn1c(O)c(C=Nc2ccccc2)n(-c2ccccc2)c1=S	-15%	-5	5.8µM*	?	6.5µM*	0%
CCOc1ccc(CCNC(=O)c2cc(-c3ccccc3)c(N3CCOCC3)s2)cc1OCC	0%	13	3.3µM*	0%	?	-6%
COc1ccc(Cn2nnc3c(=O)[nH]c(C4CCCN(C(=O)c5ccccc5)C4)nc32)cc1 (configuration not stated)	0%	12	-23%	-1%	-29%	7%
CCOc1ccc(-c2c(C(=O)N/N=C/c3c[nH]c4ccccc34)nnn2-c2nonc2N)cc1	-25%	0	16µM*	-30%	?	-15%
COc1ccccc1NC(=O)C(C(C)C)N1C(=O)c2ccccc2C1=O (configuration not stated)	1%	7	3%	12%	2%	-5%
COc1ccc(OC)c(NC(=O)Nc2nnc([C@@H]3O[C@H](CO)[C@@H](O)[C@H]3O)s2)c1	17%	12	1%	25%	-8%	nt
Cc1cc(S(=O)(=O)N2CCCC(N3CCOCC3)C2)c(C)cc1Cl (configuration not stated)	-5%	2	?	-8%	?	-3%
CN1CCC(=O)N([C@H](CSc2ccc(Br)cc2)c2ccccc2)CC1	-4%	-4	?	-11%	?	-12%
SMILES	HT1080-NT tox	IL1B secr inh	TDP1 cell noCPT	HT1080 IDH1KD tx	TDP1 cell CPT	uPA generation
COc1ccc(OC)c(/C=N/NC(=O)c2c(C)nc3ccc(C)cn23)c1	2%	32	?	4%	?	-23%
CC(=O)Nc1ccc(C(=O)Nc2cccc(S(=O)(=O)N(C)c3ccccc3)c2)cc1	-4%	8	?	-13%	18µM*	-5%
CCCc1c(-c2ccc(Cl)cc2)ncn1CCc1ccccc1OC	?	-93*	5.8µM*	?	6.5µM*	nt
COC(=O)c1ccc(CC(=O)c2ccc(O)cc2O)o1	13%	25	?	8%	?	-2%
O=c1[nH]cnc2c1ncn2[C@@H]1O[C@H](CO)[C@@H](O)[C@H]1O	?	3	17%	20%	-9%	3%
Cc1sc2nc(CSCC(=O)Nc3ccc(N4CCOCC4)cc3)[nH]c(=O)c2c1C	0%	0	?	2%	?	0%
CC(C)C1C(=O)N(Cc2cn(CC3CCCCC3)nn2)CCS(=O)(=O)N1Cc1ccc(-c2ccc(Cl)cc2)cc1 (configuration not stated)	?	-29	7.3µM*	?	9.2µM*	nt
Cc1ccc(N=C2C(=O)Nc3ccc(Br)cc32)cc1	?	65	12µM*	?	18µM*	-15%
O=C(CSc1nc2[nH]c(=O)cc(O)c2s1)Nc1nncs1	19%	-9	-15%	20%	-21%	-1%
C=CCn1c(CNC(=O)c2ccccc2F)nnc1SCC(=O)NC(C)c1ccccc1 (configuration not stated)	20%	-14	-1%	14%	0%	4%
CN(c1ccccc1)S(=O)(=O)c1cccc(C(=O)NNC(=O)c2ccccc2)c1	-11%	14	16µM*	-21%	16µM*	-1%
COc1ccccc1C(=O)N/C(=C\c1ccc(Br)cc1)C(=O)NCCO	-3%	-2	-16%	-4%	5%	-3%
Cc1ccc(NC(=O)CCS(=O)(=O)c2ccc3c(c2)oc(=O)n3C)c(Br)c1	nt	nt	-7%	nt	?	nt
CCC(C)CNC(=O)c1cccc(OC2CCN(CC(C)(C)C)CC2)c1 (configuration not stated)	7%	-29	29µM*	11%	?	1%
COc1ccc(/C=C/C(=O)OCC(=O)NC2CCCCC2C)c(OC)c1 (configuration not stated)	12%	9	-10%	-1%	-2%	1%
O=C(Cn1ncc2c(Cl)cccc21)NCc1cccc(Br)c1	nt	nt	-25%	nt	?	nt
CCOc1cc(-c2ccc(OC(=O)c3ccccc3)c(OC)c2)cc(=O)c2c(C)oc(C)c12	nt	nt	5.8µM*	nt	6.5µM*	nt
CCc1nnc(NC(=O)CSc2nc(-c3ccccc3)cc(-c3ccc(F)cc3)c2C#N)s1	-15%	-10	?	1%	9.2µM*	nt
CC(=O)c1c(C)[nH]c(C(=O)OCC(=O)Nc2cccnc2Cl)c1C	1%	30	?	-7%	?	4%

Screening results from PubChem.
